Results on 25 molecules are retold here after the supplement of paper PMC7156485.

Settings in all cases: concentration: 10 µM; 24 h
Experiment [1] concerns HCC1569. Nature of the experiment: cell number relative to DMSO (% of DMSO); higher = more cells (less growth inhibition / toxicity). The gist of the method: (§1)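 HCC1569 and TDF cells (800 per well, 384-well plates, RPMI with 10% FBS) were treated with compounds at 10 µM for 24 h at 37 °C, in triplicate. Cells were fixed in 3.7% formaldehyde and stained with a rabbit anti-H1.0 antibody, an AlexaFluor 647 secondary and DAPI; six fields per well were imaged at ×10. H1.0 nuclear intensity or cell number is expressed as percent of the plate DMSO control, taking the median of replicates. HCC1569 values were smoothed for positional effects.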

The test system of experiment [2] is TDF. The experiment is described as above. In a few lines:
as §1

For experiment [3], the system named is TDF. Nature of the experiment: H1.0 immunofluorescence intensity relative to DMSO (% of DMSO); higher = stronger H1.0 induction, active = 120 or more. The gist of the method:
as §1

Experiment [4] concerns HCC1569. Nature of the experiment: H1.0 immunofluorescence intensity relative to DMSO (% of DMSO); higher = stronger H1.0 induction, active = 140 or more. In a few lines: as §1

SMILES strings stand for the structures. Structures can show the parent of a compound that is named as a salt.
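Throughout, for H1.0 immunofluorescence intensity relative to DMSO: TDF is a line of transformed human dermal fibroblasts of mesenchymal origin.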
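Throughout, for cell number relative to DMSO: TDF denotes transformed human dermal fibroblasts of mesenchymal origin.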

For `NC(Cn1ccc(=O)[nH]c1=O)C(=O)O` (stereo not drawn) [S(-)-Willardiine], the cell number is 104 in the experiment with HCC1569 [1] and 118 with TDF [2]. In addition, the results for the H1.0 immunofluorescence intensity in the experiment with TDF [3] and with HCC1569 [4] were 97.7 (inactive) and 97.6 (inactive), respectively.
The like results for `CC1CCCC(O)CCCCCc2cc(O)cc(O)c2C(=O)O1` (stereo not given) were, in that order, 102, 93.5, 91.8 (inactive) and 99.2 (inactive).
With `CC(C)NP(=O)(NC(C)C)OP(=O)(NC(C)C)NC(C)C` [Tetraisopropyl pyrophosphoramide], the cell number with HCC1569 [1] is 99.2; in the experiment with TDF [2], 104. Further, the H1.0 immunofluorescence intensity was 94.9 (inactive) with TDF [3] and 105 (inactive) in the experiment with HCC1569 [4].
In the case of `N#CC(C#N)=Cc1cc(O)c(O)c(O)c1` [Tyrphostin 25], the values for the cell number in the experiment on HCC1569 [1] and in the experiment on TDF [2] were 91.1 and 89.8, respectively. Also, the H1.0 immunofluorescence intensity was 102 (inactive) with TDF [3] and 113 (inactive) in the experiment on HCC1569 [4].
The matching figures for `CN1C2CCC1CC(OC(=O)c1cc(Cl)cc(Cl)c1)C2` (stereo not given) [3-Tropanyl-3,5-dichlorobenzoate]: 100, 106, 102 (inactive) and 108 (inactive).
With `NC(=NCCCC(N)C(=O)O)N[N+](=O)[O-]` [NG-Nitro-L-arginine], the cell number in the experiment with HCC1569 [1] worked out at 104; in the experiment on TDF [2], 96.7. Moreover, the figures for the H1.0 immunofluorescence intensity in the experiment on TDF [3] and with HCC1569 [4] were 89.6 (inactive) and 90 (inactive), respectively.
Regarding `COc1ccc(CCN2CCC(Nc3nc4ccccc4n3Cc3ccc(F)cc3)CC2)cc1` [Astemizole], the cell number in the experiment with HCC1569 [1] came out at 88.6; in the experiment with TDF [2], 89. Moreover, the H1.0 immunofluorescence intensity in the experiment with TDF [3] was 109 (inactive); in the experiment on HCC1569 [4], 143 (active).
Consider `COCC1OC(=O)c2coc3c2C1(C)C1=C(C3=O)C2CCC(=O)C2(C)CC1OC(C)=O` (stereo not given) [Wortmannin from Penicillium funiculosum], for which the values for the cell number in the experiment with HCC1569 [1] and in the experiment with TDF [2] were 41.7 and 100, respectively. Besides, the H1.0 immunofluorescence intensity with TDF [3] was 89.5 (inactive); in the experiment on HCC1569 [4], 153 (active).
The like results for `CC(C)C1(NC(=O)C2CC3c4cccc5[nH]cc(c45)CC3N(C)C2)OC2(O)C3CCCN3C(=O)C(Cc3ccccc3)N2C1=O.CS(=O)(=O)O` (stereo not given) [Dihydroergocristine methanesulfonate] were, in that order, 91.8, 109, 106 (inactive) and 126 (inactive).
As to `CCCN(CCC)C1CCc2c(F)ccc(O)c2C1.Cl` (stereo not drawn) [S(-)-UH-301 hydrochloride], the values for the cell number in the experiment on HCC1569 [1] and in the experiment on TDF [2] were 102 and 97.9, respectively. Further, the H1.0 immunofluorescence intensity was 98.7 (inactive) in the experiment with TDF [3] and 96.3 (inactive) with HCC1569 [4].
For `CCC1(C2=NCCN2)Cc2ccccc2O1.Cl` (stereo not given) [Efaroxan hydrochloride], the cell number with HCC1569 [1] was determined as 103; in the experiment on TDF [2], 105. Also, the H1.0 immunofluorescence intensity with TDF [3] was 93.1 (inactive); with HCC1569 [4], 94 (inactive).
For `CCC(C)CC(C)N` (stereo not given) [1,3-dimethylpentylamine], the results for the cell number in the experiment on HCC1569 [1] and with TDF [2] were 103 and 106, respectively. In addition, the H1.0 immunofluorescence intensity is 99 (inactive) in the experiment with TDF [3] and 96.9 (inactive) with HCC1569 [4].
On to `CC1=CC23C(=O)C(C=C(CO)C(O)C2(O)C1O)C1C(CC3C)C1(C)C` (stereo not given) [Ingenol], for which the cell number in the experiment with HCC1569 [1] amounted to 102; in the experiment with TDF [2] it was 107. Moreover, the H1.0 immunofluorescence intensity with TDF [3] is 94.7 (inactive); in the experiment on HCC1569 [4], 80 (inactive).
Consider `CC=C(C)C(=O)OC1C(C)=C2C(C1OC(=O)CCCCCCC)C(C)(OC(C)=O)CC(OC(=O)CCC)C1(O)C2OC(=O)C1(C)O` (stereo not given) [Thapsigargin], for which the cell number is 62.4 in the experiment on HCC1569 [1] and 44.2 in the experiment on TDF [2]. The figures for the H1.0 immunofluorescence intensity in the experiment on TDF [3] and in the experiment with HCC1569 [4] were 130 (active) and 195 (active), respectively.
The like results for `Cl.NCCc1ccc(S(=O)(=O)F)cc1` [4-(2-Aminoethyl)benzenesulfonyl fluoride hydrochloride] were, in that order, 100, 107, 93.2 (inactive) and 88.6 (inactive).
The matching figures for `CC(C)(C)NCC(O)c1cc(Cl)c(N)c(Cl)c1` (stereo not given) [Clenbuterol]: 99.5, 103, 95.2 (inactive) and 118 (inactive).
For the molecule `OC1CN2CCC(O)C2C(O)C1O` (stereo not given) [Castanospermine], the cell number in the experiment with HCC1569 [1] was 100; with TDF [2] it was 104. The H1.0 immunofluorescence intensity in the experiment with TDF [3] was 89.5 (inactive); with HCC1569 [4], 90.4 (inactive).
Regarding `CNC(=O)OCC[N+](C)(C)C.[Cl-]` [Methylcarbamylcholine chloride], the cell number in the experiment with HCC1569 [1] is 101; with TDF [2], 92.5. Moreover, the H1.0 immunofluorescence intensity in the experiment with TDF [3] was 99.2 (inactive); in the experiment on HCC1569 [4] it was 95.8 (inactive).
Take `Br.C#CCOC(=O)C1=CCCN(C)C1` [Arecaidine propargyl ester hydrobromide]: the cell number in the experiment with HCC1569 [1] stood at 100; in the experiment on TDF [2], 98.1. The figures for the H1.0 immunofluorescence intensity with TDF [3] and in the experiment with HCC1569 [4] were 93.1 (inactive) and 92.2 (inactive), respectively.
The matching figures for `Cl.O=C(N[C@H]1CN2CCC1CC2)c1c[nH]c2ccsc2c1=O`: 106, 94.7, 98.3 (inactive) and 107 (inactive).
On to `CNc1ccc2oc(CC3OC4(CCC3C)OC(C(C)C(=O)c3ccc[nH]3)C(C)CC4C)nc2c1C(=O)O` (stereo not given) [Calcimycin], for which the cell number with HCC1569 [1] is 43.8; in the experiment with TDF [2], 23.3. The H1.0 immunofluorescence intensity is 180 (active) with TDF [3] and 128 (inactive) with HCC1569 [4].
The matching figures for `NC(N)=Nc1ccc2[nH]c3c(c2c1)CC1(O)C2Cc4ccc(O)c5c4C1(CCN2CC1CC1)C3O5.O=C(O)C(F)(F)F.O=C(O)C(F)(F)F` (stereo not given) [Guanidinyl-naltrindole di-trifluoroacetate]: 93.6, 83.5, 104 (inactive) and 115 (inactive).
The matching figures for `CC(C)Oc1cccnc1N(C)C1CCN(Cc2ccc(I)cc2)CC1` [RBI-257 maleate]: 100, 98.1, 94.8 (inactive) and 102 (inactive).
The matching figures for `Cc1cccc(C)c1NC1=NCCCS1.Cl` [Xylazine hydrochloride]: 100, 118, 99.9 (inactive) and 111 (inactive).
Take `C[N+](C)(C)CCCCCCCCCC[N+](C)(C)C` [Decamethonium]: the cell number in the experiment on HCC1569 [1] was determined as 105; with TDF [2], 118. Moreover, the H1.0 immunofluorescence intensity in the experiment on TDF [3] is 91 (inactive); in the experiment with HCC1569 [4] it was 102 (inactive).
